# Laboratory results reported in paper PMC7862700, “An all-to-all approach to the identification of sequence-specific readers for epigenetic DNA modifications on cytosine”.
# How the values were obtained:
# Experiment in all cases: DAPPL (digital affinity profiling via proximity ligation, sequencing); 10 mM Tris-HCl pH 7.5, 50 mM NaCl, 1 mM DTT, 4% glycerol, room temperature, 30 min; GST-TFs on glutathione beads, 16-mer random dsDNA library, 0.1% formaldehyde crosslink after washing; high values mean tight binding
# FLI1 = target: T1, FLI1 (Homo sapiens, UniProt Q01543 1-452); conditions: protein: recombinant; tags: N-terminal GST; dsDNA, one strand shown
# T1 sequence: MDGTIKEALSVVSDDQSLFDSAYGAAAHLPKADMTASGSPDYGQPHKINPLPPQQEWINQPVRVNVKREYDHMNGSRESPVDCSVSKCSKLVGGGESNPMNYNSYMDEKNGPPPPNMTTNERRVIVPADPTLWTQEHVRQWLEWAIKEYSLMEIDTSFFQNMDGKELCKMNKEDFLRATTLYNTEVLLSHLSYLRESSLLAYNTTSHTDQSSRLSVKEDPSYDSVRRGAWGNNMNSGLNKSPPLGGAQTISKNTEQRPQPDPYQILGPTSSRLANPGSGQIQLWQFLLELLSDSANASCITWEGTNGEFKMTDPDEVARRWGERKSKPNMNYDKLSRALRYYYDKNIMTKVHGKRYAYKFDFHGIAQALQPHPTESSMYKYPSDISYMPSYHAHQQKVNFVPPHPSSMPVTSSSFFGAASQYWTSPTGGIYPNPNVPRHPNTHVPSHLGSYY
# Summary of the method: (§1)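 Human transcription factors were made in yeast as GST fusions, captured on glutathione beads and barcoded with DNA. With a tag-only sample included, the pool was incubated with 200 nmole of a random double-stranded 16-mer DNA library in Tris/NaCl/DTT/glycerol buffer at room temperature for 30 min, then crosslinked with 0.1% formaldehyde after washing, ligated by proximity, amplified and sequenced. For binding signal, each hexamer's read frequency for a factor is divided by its frequency for the tag-only sample.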
# ELK1 = target: T2, ELK1 (Homo sapiens, UniProt P19419 1-428); conditions: protein: recombinant; tags: N-terminal GST; dsDNA, one strand shown
# T2 sequence: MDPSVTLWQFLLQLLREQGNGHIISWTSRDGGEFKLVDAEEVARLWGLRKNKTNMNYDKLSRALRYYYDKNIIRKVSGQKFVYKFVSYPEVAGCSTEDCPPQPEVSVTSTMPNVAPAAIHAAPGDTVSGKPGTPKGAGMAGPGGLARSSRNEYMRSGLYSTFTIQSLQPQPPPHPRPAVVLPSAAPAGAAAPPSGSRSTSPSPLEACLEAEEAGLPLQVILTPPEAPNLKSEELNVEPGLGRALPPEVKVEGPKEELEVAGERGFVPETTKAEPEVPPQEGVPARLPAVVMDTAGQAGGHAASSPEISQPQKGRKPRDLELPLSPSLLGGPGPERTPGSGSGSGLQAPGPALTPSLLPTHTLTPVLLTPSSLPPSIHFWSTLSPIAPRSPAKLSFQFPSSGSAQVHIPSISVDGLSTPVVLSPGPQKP
# Summary of the method: as §1
# GABPA = target: T3, GABPA (Homo sapiens, UniProt Q06546 1-454); conditions: protein: recombinant; tags: N-terminal GST; dsDNA, one strand shown
# T3 sequence: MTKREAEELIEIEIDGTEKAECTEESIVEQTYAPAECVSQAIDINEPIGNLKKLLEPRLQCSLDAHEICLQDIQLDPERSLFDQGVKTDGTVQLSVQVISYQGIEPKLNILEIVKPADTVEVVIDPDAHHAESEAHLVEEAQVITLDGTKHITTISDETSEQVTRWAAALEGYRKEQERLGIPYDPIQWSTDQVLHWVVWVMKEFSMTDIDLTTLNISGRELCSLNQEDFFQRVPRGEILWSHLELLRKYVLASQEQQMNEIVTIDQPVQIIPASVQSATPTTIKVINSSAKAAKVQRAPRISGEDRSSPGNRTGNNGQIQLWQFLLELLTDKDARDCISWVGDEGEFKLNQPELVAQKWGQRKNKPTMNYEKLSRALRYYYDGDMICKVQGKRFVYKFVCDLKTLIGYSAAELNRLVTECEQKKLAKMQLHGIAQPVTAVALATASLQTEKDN
# Summary of the method: as §1
# ERG = target: T4, ERG (Homo sapiens, UniProt P11308 1-479); conditions: protein: recombinant; tags: N-terminal GST; dsDNA, one strand shown
# T4 sequence: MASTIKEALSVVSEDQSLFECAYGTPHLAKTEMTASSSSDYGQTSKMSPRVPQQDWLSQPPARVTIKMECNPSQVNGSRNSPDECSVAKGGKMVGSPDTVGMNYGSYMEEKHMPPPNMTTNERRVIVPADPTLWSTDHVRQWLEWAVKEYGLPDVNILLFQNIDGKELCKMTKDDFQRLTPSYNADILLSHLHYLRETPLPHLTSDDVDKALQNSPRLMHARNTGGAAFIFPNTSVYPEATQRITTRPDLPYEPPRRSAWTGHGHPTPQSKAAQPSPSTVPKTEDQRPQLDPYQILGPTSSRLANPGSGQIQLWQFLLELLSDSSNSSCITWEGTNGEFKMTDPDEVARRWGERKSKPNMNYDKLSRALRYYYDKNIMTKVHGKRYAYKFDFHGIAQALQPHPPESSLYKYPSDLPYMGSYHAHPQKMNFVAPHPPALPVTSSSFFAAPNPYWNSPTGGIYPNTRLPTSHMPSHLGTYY
# Summary of the method: as §1
# ELF1 = ELF1 (Homo sapiens, UniProt P32519 1-619); conditions: protein: recombinant; tags: N-terminal GST; dsDNA, one strand shown
# Summary of the method: as §1
# EHF = target: T5, EHF (Homo sapiens, UniProt Q9NZC4 1-300); conditions: protein: recombinant; tags: N-terminal GST; dsDNA, one strand shown
# T5 sequence: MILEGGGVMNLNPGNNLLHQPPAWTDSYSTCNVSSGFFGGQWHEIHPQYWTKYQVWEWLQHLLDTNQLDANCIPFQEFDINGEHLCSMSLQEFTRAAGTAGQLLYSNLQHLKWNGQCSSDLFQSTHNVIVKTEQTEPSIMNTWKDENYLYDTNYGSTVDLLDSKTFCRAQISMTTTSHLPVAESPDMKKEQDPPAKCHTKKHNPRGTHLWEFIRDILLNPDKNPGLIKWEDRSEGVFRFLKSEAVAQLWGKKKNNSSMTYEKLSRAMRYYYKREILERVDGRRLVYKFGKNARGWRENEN
# Summary of the method: as §1
# SPI1 = SPI1 (Homo sapiens, UniProt P17947 1-270); conditions: protein: recombinant; tags: N-terminal GST; dsDNA, one strand shown
# Summary of the method: as §1
# SPIB = SPIB (Homo sapiens, UniProt Q01892 1-262); conditions: protein: recombinant; tags: N-terminal GST; dsDNA, one strand shown
# Summary of the method: as §1
# ELK3 = target: T6, ELK3 (Homo sapiens, UniProt P41970 1-407); conditions: protein: recombinant; tags: N-terminal GST; dsDNA, one strand shown
# T6 sequence: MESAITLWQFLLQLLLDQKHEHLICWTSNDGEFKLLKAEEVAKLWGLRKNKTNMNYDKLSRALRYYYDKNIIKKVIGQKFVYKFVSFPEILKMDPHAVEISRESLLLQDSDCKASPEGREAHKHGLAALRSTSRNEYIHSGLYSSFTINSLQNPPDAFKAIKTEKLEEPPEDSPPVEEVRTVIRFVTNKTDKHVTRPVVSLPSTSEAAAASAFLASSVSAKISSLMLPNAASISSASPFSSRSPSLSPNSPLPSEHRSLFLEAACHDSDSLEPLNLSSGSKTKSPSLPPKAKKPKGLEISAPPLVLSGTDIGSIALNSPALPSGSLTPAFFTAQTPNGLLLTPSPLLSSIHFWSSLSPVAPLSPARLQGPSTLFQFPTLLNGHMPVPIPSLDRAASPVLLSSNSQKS
# Summary of the method: as §1
# FEV = target: T7, FEV (Homo sapiens, UniProt Q99581 1-238); conditions: protein: recombinant; tags: N-terminal GST; dsDNA, one strand shown
# T7 sequence: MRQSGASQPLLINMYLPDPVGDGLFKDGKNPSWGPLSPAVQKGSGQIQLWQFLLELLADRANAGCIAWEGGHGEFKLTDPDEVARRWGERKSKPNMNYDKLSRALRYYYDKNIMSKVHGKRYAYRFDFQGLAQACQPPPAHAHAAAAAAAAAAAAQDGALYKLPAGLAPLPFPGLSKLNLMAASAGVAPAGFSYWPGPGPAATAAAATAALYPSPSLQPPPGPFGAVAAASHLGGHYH
# Summary of the method: as §1
# ETV5 = ETV5 (Homo sapiens, UniProt P41161 1-510); conditions: protein: recombinant; tags: N-terminal GST; dsDNA, one strand shown
# Summary of the method: as §1
# HSF1 = HSF1 (Homo sapiens, UniProt Q00613 1-529); conditions: protein: recombinant; tags: N-terminal GST; chain copies: 3; dsDNA, one strand shown
# Summary of the method: as §1
# SPIC = target: T8, SPIC (Homo sapiens, UniProt Q8N5J4 1-248); conditions: protein: recombinant; tags: N-terminal GST; dsDNA, one strand shown
# T8 sequence: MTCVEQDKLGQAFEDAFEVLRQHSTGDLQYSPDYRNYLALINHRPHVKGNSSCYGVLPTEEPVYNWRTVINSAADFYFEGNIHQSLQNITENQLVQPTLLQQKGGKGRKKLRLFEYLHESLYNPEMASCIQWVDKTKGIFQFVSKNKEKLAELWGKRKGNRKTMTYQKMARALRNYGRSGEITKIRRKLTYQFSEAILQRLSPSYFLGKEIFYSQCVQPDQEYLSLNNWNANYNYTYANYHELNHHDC
# Summary of the method: as §1
# ELF4 = ELF4 (Homo sapiens, UniProt Q99607 1-663); conditions: protein: recombinant; tags: N-terminal GST; dsDNA, one strand shown
# Summary of the method: as §1
# ELK4 = target: T9, ELK4 (Homo sapiens, UniProt P28324-2 1-405); conditions: protein: recombinant; tags: N-terminal GST; dsDNA, one strand shown
# T9 sequence: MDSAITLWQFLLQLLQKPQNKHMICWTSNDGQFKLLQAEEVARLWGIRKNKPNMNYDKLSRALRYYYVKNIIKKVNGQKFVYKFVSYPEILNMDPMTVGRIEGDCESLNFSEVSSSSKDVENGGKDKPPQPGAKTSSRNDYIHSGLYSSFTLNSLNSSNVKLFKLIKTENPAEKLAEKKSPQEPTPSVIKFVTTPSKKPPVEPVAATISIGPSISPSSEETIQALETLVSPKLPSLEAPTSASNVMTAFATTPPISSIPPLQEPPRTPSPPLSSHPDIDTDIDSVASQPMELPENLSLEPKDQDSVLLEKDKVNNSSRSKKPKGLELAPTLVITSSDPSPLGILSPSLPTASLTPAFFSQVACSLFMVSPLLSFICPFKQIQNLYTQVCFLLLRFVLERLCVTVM
# Summary of the method: as §1
# ETV2 = target: T10, ETV2 (Homo sapiens, UniProt O00321 1-342); conditions: protein: recombinant; tags: N-terminal GST; dsDNA, one strand shown
# T10 sequence: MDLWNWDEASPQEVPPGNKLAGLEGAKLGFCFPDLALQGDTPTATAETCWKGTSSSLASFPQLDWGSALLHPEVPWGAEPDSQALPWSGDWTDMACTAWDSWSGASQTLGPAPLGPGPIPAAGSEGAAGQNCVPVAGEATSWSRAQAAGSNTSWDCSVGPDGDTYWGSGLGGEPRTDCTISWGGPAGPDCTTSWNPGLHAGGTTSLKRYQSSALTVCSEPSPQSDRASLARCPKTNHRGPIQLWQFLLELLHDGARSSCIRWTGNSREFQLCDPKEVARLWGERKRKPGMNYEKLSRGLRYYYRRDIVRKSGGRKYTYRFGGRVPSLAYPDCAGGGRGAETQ
# Summary of the method: as §1
# ELF3 = target: T11, ELF3 (Homo sapiens, UniProt P78545 1-371); conditions: protein: recombinant; tags: N-terminal GST; dsDNA, one strand shown
# T11 sequence: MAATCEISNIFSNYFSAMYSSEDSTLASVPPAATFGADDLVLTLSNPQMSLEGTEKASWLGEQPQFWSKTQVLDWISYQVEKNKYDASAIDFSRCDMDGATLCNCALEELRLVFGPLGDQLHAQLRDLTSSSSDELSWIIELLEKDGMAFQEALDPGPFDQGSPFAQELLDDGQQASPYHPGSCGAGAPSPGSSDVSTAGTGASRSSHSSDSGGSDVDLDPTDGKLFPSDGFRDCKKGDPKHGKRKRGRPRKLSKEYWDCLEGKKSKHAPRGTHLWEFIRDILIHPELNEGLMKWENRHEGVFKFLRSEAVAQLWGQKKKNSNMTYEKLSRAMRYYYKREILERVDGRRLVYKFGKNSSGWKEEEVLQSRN
# Summary of the method: as §1
# CRX = CRX (Homo sapiens, UniProt O43186 1-299); conditions: protein: recombinant; tags: N-terminal GST; dsDNA, one strand shown
# Summary of the method: as §1
# ETV1 = ETV1 (Homo sapiens, UniProt P50549 1-477); conditions: protein: recombinant; tags: N-terminal GST; dsDNA, one strand shown
# Summary of the method: as §1
# HSF1, sequence (Q00613 whole entry): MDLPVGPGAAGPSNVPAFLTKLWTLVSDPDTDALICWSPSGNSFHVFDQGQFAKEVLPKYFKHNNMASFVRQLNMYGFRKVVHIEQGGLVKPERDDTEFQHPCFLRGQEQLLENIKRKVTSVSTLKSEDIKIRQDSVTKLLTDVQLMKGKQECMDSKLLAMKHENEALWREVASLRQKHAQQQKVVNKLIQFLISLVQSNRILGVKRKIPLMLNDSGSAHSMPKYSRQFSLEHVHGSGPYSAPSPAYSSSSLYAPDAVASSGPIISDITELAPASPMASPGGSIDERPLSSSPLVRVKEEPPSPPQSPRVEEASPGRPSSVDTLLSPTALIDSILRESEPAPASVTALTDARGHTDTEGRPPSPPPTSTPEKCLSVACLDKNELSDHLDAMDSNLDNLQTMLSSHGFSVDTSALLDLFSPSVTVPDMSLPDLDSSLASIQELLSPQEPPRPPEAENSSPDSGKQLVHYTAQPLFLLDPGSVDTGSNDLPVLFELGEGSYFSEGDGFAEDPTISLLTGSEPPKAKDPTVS
# ELF4, sequence (Q99607 whole entry): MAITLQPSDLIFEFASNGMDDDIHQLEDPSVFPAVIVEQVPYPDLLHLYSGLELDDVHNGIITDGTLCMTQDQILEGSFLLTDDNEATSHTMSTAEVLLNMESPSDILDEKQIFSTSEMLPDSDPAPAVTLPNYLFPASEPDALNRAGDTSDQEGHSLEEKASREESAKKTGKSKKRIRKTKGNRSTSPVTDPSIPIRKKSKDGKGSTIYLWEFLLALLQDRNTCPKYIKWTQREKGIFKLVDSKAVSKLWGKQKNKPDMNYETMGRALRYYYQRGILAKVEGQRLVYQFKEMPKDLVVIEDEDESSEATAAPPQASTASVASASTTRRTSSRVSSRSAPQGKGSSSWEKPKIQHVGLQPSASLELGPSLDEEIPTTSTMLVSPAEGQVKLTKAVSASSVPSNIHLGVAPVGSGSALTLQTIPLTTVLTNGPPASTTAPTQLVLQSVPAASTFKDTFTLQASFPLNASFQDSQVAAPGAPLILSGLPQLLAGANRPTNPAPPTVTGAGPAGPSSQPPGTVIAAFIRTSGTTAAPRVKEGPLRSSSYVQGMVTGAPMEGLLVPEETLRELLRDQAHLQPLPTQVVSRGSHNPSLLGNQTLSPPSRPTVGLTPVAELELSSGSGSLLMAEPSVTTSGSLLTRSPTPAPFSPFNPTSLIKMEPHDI
# ETV5, sequence (P41161 whole entry): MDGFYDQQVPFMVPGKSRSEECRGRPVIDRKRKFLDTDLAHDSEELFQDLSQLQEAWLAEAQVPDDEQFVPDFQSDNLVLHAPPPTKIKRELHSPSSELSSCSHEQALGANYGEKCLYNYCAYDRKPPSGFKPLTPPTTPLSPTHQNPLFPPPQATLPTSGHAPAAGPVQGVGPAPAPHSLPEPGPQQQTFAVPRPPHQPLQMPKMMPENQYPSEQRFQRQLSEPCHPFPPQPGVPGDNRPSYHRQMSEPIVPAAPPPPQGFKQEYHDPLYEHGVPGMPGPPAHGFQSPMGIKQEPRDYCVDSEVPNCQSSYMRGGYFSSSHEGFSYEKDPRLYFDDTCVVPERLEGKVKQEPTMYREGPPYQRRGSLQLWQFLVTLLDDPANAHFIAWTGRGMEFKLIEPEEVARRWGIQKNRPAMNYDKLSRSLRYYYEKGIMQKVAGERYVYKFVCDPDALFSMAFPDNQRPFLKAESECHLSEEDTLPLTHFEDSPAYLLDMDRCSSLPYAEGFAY
# CRX, sequence (O43186 whole entry): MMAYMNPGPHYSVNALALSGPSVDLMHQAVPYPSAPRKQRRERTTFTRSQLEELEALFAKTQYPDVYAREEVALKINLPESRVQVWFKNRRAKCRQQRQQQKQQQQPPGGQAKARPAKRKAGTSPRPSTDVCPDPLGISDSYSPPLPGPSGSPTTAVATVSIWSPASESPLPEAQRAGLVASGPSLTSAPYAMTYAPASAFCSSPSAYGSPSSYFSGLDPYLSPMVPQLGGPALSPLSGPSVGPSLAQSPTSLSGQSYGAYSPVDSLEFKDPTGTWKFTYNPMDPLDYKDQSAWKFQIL
# SPIB, sequence (Q01892 whole entry): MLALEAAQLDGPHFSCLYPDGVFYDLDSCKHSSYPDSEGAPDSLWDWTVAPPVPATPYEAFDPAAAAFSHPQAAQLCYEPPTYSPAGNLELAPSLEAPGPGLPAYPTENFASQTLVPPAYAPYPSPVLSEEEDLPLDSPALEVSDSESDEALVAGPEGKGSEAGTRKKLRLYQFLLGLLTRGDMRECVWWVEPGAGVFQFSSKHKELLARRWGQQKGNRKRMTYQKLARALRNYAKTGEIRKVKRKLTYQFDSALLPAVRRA
# ETV1, sequence (P50549 whole entry): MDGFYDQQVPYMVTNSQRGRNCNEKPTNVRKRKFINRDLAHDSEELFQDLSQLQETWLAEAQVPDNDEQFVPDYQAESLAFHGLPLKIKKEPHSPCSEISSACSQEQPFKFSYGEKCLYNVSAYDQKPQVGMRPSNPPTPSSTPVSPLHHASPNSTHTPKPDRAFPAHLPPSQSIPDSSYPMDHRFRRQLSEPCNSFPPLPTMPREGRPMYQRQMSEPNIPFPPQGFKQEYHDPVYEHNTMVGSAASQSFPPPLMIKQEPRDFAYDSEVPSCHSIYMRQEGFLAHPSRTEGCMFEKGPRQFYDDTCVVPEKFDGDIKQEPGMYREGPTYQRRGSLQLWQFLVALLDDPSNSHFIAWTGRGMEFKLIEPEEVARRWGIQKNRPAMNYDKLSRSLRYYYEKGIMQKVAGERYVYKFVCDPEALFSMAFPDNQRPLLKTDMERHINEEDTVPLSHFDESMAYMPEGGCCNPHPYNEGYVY
# ELF1, sequence (P32519 whole entry): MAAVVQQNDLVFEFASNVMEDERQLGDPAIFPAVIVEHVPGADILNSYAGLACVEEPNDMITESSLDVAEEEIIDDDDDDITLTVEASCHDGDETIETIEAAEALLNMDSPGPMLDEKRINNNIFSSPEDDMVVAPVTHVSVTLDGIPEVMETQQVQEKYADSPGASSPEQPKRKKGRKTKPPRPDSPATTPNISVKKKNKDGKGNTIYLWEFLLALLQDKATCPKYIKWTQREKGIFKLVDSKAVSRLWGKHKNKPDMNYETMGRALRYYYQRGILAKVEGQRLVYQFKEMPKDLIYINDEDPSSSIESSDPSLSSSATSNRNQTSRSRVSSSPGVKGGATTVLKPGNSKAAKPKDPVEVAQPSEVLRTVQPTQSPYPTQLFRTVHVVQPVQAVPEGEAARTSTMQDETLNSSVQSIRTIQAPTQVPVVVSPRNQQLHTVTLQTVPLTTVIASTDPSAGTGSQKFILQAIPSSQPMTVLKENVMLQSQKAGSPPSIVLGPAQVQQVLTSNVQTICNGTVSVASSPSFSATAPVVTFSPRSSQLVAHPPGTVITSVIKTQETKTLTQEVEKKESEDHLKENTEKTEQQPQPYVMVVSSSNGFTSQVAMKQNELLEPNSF
sequence,measurement,setting,value
AATGAG,binding signal,FLI1,"1.09 fold enrichment (6-mer frequency, TF over GST control)"
same,binding signal,ELK1,"1.18 fold enrichment (6-mer frequency, TF over GST control)"
same,binding signal,GABPA,"1.22 fold enrichment (6-mer frequency, TF over GST control)"
same,binding signal,ERG,"1.12 fold enrichment (6-mer frequency, TF over GST control)"
same,binding signal,ELF1,"1.14 fold enrichment (6-mer frequency, TF over GST control)"
same,binding signal,EHF,"1.18 fold enrichment (6-mer frequency, TF over GST control)"
same,binding signal,SPI1,"1.51 fold enrichment (6-mer frequency, TF over GST control)"
same,binding signal,SPIB,"1.08 fold enrichment (6-mer frequency, TF over GST control)"
same,binding signal,ELK3,"1.23 fold enrichment (6-mer frequency, TF over GST control)"
same,binding signal,FEV,"1.14 fold enrichment (6-mer frequency, TF over GST control)"
same,binding signal,ETV5,"1.17 fold enrichment (6-mer frequency, TF over GST control)"
same,binding signal,HSF1,"1.05 fold enrichment (6-mer frequency, TF over GST control)"
same,binding signal,SPIC,"1.31 fold enrichment (6-mer frequency, TF over GST control)"
same,binding signal,ELF4,"1.14 fold enrichment (6-mer frequency, TF over GST control)"
same,binding signal,ELK4,"1.14 fold enrichment (6-mer frequency, TF over GST control)"
same,binding signal,ETV2,"1.46 fold enrichment (6-mer frequency, TF over GST control)"
same,binding signal,ELF3,"1.25 fold enrichment (6-mer frequency, TF over GST control)"
same,binding signal,CRX,"1.08 fold enrichment (6-mer frequency, TF over GST control)"
same,binding signal,ETV1,"1.21 fold enrichment (6-mer frequency, TF over GST control)"
